The record followed here is PubChem BioAssay AID743100 (Vanderbilt Specialized Chemistry Center, 2013).

Values without a mark were called inactive. Calls of active or inactive are those of the source.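 Rule for the calls: active = calcium response above 60% of the acetylcholine maximum at human M5, as a positive modulator; inactive = the rest.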

The assay deals with Muscarinic acetylcholine receptor M5 (Homo sapiens) (UniProt P08912). The assay is described as follows: M5 muscarinic receptor positive allosteric modulators, cell-based, single concentration, CHO-K1 hM5, calcium flux (AID 743100). The conditions noted are these: CHO-K1 hM5, Fluo-4 calcium flux, ACh EC20, hits give high values; at 10 µM unless noted.
Muscarinic acetylcholine receptor M5 (Homo sapiens), sequence (P08912 whole entry, looked up): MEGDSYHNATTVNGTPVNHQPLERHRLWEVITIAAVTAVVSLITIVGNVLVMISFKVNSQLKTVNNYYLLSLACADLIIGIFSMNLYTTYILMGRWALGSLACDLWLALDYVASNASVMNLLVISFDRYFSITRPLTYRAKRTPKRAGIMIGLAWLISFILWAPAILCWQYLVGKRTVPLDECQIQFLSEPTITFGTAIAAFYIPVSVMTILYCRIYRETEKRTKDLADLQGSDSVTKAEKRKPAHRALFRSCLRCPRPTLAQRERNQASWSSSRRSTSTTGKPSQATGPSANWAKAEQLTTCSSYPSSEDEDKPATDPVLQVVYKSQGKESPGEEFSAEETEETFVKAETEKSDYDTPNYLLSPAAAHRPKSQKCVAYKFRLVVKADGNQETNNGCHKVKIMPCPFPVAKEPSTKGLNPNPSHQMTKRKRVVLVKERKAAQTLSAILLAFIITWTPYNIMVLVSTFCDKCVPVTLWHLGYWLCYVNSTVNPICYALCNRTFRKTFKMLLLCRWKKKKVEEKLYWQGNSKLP

Turning to `CCN(C(=O)C1CCN(S(=O)(=O)c2cc(F)c(F)c(F)c2)CC1)[C@H](C)c1ccccc1`, the % ACh max response was 71.9% (active).
`CCN(CC1CCN(S(=O)(=O)c2ccc3occc3c2)CC1)C(=O)c1ccccc1`: the % ACh max response is 10.9%.
As for `COc1ccc(S(=O)(=O)N2CCC(C(=O)N(C)Cc3ccccc3)CC2)cc1`, the figure is 64.5% [at 30 µM] (active); as for `CCN(Cc1ccccc1)C(=O)C1CCN(S(=O)(=O)c2cccc(C(F)(F)F)c2)CC1`, 63.9% [at 30 µM] (active).
With `CCN(Cc1ccccc1)C(=O)C1CCN(S(=O)(=O)c2ccccc2Cl)CC1`, the % ACh max response was 33.6% [at 30 µM].
Consider `CCN(Cc1ccccc1F)C(=O)C1CCN(S(=O)(=O)c2ccc3cn[nH]c3c2)CC1`, for which the % ACh max response is 69.8% (active).
As for `CCN(Cc1ccccc1)C(=O)C1CCN(S(=O)(=O)c2cccc(OC(F)F)c2)CC1`, the figure is 70.2% [at 30 µM] (active); as for `CCN(Cc1cccc(OC)c1)C(=O)C1CCN(S(=O)(=O)c2ccc3cn[nH]c3c2)CC1`, 74.2% (active); as for `CCN(Cc1ccc(-c2ccccc2)cc1)C(=O)C1CCN(S(=O)(=O)c2ccc3cn[nH]c3c2)CC1`, 24.8%.
As to `CCN(Cc1ccccc1)C(=O)C1CCN(S(=O)(=O)c2ccc3c(c2)OCCO3)CC1`, the % ACh max response is 72.2% [at 30 µM] (active).
With `CC(=O)N(Cc1ccccc1)CC1CCN(S(=O)(=O)c2ccc(OC(F)(F)F)cc2)CC1`, the % ACh max response is 6.72%.
As for `CCN(Cc1ccccc1)C(=O)C1CCN(S(=O)(=O)c2ccccc2C#N)CC1`, the figure is 24% [at 30 µM]; as for `CCN(Cc1ccccc1)C(=O)C1CCN(S(=O)(=O)c2ccc3c(c2)OCO3)CC1`, 62.9% (active).
Take `CCN(Cc1ccccc1C(F)(F)F)C(=O)C1CCN(S(=O)(=O)c2ccc3cn[nH]c3c2)CC1`: the % ACh max response is 84.2% (active).
The figure for `CCN(Cc1cccnc1)C(=O)C1CCN(S(=O)(=O)c2ccc3cn[nH]c3c2)CC1` is 19.8%.
Regarding `CCN(Cc1ccccc1)C(=O)C1CCN(S(=O)(=O)c2ccc3[nH]ncc3c2)CC1`, the % ACh max response is 84.3% [at 30 µM] (active).
Consider `CCN(Cc1ccccc1)C(=O)C1CCN(S(=O)(=O)CC(C)(C)C)CC1`, for which the % ACh max response was 17% [at 30 µM].
The figure for `CCCc1ccc(S(=O)(=O)N2CCC(C(=O)N(CC)Cc3ccccc3)CC2)cc1` is 62.9% [at 30 µM] (active); for `CCN(Cc1ccccc1OC(F)(F)F)C(=O)C1CCN(S(=O)(=O)c2ccc3cn[nH]c3c2)CC1` it is 73.2% (active).
The figure for `CCN(Cc1ccccc1)C(=O)C1CCN(S(=O)(=O)c2cccc(Cl)c2)CC1` is 65.3% [at 30 µM] (active); for `CCN(Cc1ccccc1)C(=O)C1CCN(S(=O)(=O)c2ccc(OC)nc2)CC1` it is 62.5% [at 30 µM] (active).
The figure for `CC1c2ccccc2CCN1C(=O)C1CCN(S(=O)(=O)c2ccc3cn[nH]c3c2)CC1` (centres undefined) is 36.3%; for `COc1ccc(S(=O)(=O)N2CCC(C(=O)N3CCCC3c3ccccc3)CC2)cc1` (centres undefined) it is 25.6% [at 30 µM].
For the compound `CCN(Cc1ccccc1Cl)C(=O)C1CCN(S(=O)(=O)c2ccc3cn[nH]c3c2)CC1`, the % ACh max response is 90.7% (active).
Turning to `CCN(Cc1ccc(F)cc1)C(=O)C1CCN(S(=O)(=O)c2ccc3cn[nH]c3c2)CC1`, the % ACh max response is 52.1%.
`CCN(Cc1ccc(OC(F)(F)F)cc1)C(=O)C1CCN(S(=O)(=O)c2ccc3cn[nH]c3c2)CC1`: the % ACh max response is 40.8%.
As for `CCN([C@H](C)c1ccccc1)S(=O)(=O)C1CCN(S(=O)(=O)c2ccc3occc3c2)CC1`, the % ACh max response is 14.6%.
In the case of `CCN(Cc1ccccc1)C(=O)C1CCN(S(=O)(=O)c2ccc(OC)cc2)CC1`, the % ACh max response is 78.4% [at 30 µM] (active).
As to `CCN(Cc1ccccc1C(F)(F)F)C(=O)C1CCN(S(=O)(=O)c2ccc3occc3c2)CC1`, the % ACh max response was 84.8% (active).
For `CCN(C(=O)C1CCN(S(=O)(=O)c2ccc(-n3cccn3)cc2)CC1)[C@H](C)c1ccccc1`, the % ACh max response is 97.5% (active).
As for `CCN(Cc1ccccc1)C(=O)C1CCN(S(=O)(=O)c2ccc(OC(F)F)cc2)CC1`, the figure is 66.1% [at 30 µM] (active); as for `CC(=O)N(Cc1ccccc1)CC1CCN(S(=O)(=O)c2ccc3c(c2)OCCO3)CC1`, 7.56%; as for `CCN(C(=O)C1CCN(S(=O)(=O)c2ccc3c(c2)CCC3)CC1)[C@H](C)c1ccccc1`, 91.5% (active).
For `CCN(Cc1ccccc1)C(=O)C1CCN(S(=O)(=O)c2cccc3c2OCCO3)CC1`, the % ACh max response is 48% [at 30 µM].
Turning to `CCOC(=O)C1(Cc2ccccc2)CCN(S(=O)(=O)c2ccc3occc3c2)CC1`, the % ACh max response was 18.7%.
As for `CCN(Cc1ccccc1)C(=O)C1CCN(S(=O)(=O)c2ccc(C(F)(F)F)cc2)CC1`, the figure is 62.6% [at 30 µM] (active); as for `CC(=O)N(Cc1ccccc1)CC1CCN(S(=O)(=O)c2ccc3cn[nH]c3c2)CC1`, 11.4%; as for `CCN(Cc1ccccc1)C(=O)C1CCNCC1`, 14.9% [at 30 µM].
On to `CCN(Cc1ccccc1C(F)(F)F)C(=O)C1(F)CCN(S(=O)(=O)c2ccc(-n3cccn3)cc2)CC1`, for which the % ACh max response was 51.8%.
The figure for `CCN(Cc1ccccc1)C(=O)C1CCN(S(=O)(=O)c2ccc(C)s2)CC1` is 68.8% [at 30 µM] (active); for `CCN(Cc1cccc(F)c1F)C(=O)C1CCN(S(=O)(=O)c2ccc3cn[nH]c3c2)CC1` it is 63.7% (active); for `CCN(Cc1ccccc1)C(=O)C1CCN(S(=O)(=O)c2ccc(OC(F)(F)F)cc2)CC1` it is 71.7% [at 30 µM] (active).
The figure for `CCN(Cc1cccc(C#N)c1)C(=O)C1CCN(S(=O)(=O)c2ccc3cn[nH]c3c2)CC1` is 46.2%; for `CCN(Cc1ccccc1)C(=O)C1CCN(C(=O)c2ccc(OC)cc2)CC1` it is 25.5% [at 30 µM].
For the compound `CCN(Cc1ccc(SC)cc1)C(=O)C1CCN(S(=O)(=O)c2ccc3cn[nH]c3c2)CC1`, the % ACh max response was 14%.
The figure for `CCN([C@H](C)c1ccccc1)S(=O)(=O)C1CCN(S(=O)(=O)c2ccc3[nH]ncc3c2)CC1` is 18.7%.
Consider `O=C1N(Cc2ccccc2C(F)(F)F)CCCC12CCN(S(=O)(=O)c1ccc3[nH]ncc3c1)CC2`, for which the % ACh max response is 22.6%.
In the case of `CCN(Cc1ccccc1)C(=O)C1CCN(S(=O)(=O)c2ccc3cn[nH]c3c2)CC1`, the % ACh max response was 83.1% [at 30 µM] (active).
In the case of `CCN([C@H](C)c1ccccc1)S(=O)(=O)C1CCN(C(=O)c2ccc3[nH]ncc3c2)CC1`, the % ACh max response was 26.9%.
As for `CCN(C(=O)C1CCN(S(=O)(=O)c2ccc3occc3c2)CC1)[C@H](C)c1ccccc1C(F)(F)F`, the figure is 34.4%.
As for `CCN(Cc1cccc(C)c1)C(=O)C1CCN(S(=O)(=O)c2ccc3cn[nH]c3c2)CC1`, the figure is 85.8% (active); as for `CCN(Cc1ccccc1OC)C(=O)C1CCN(S(=O)(=O)c2ccc3cn[nH]c3c2)CC1`, 84.5% (active); as for `CN(C)C(=O)C1(Cc2ccccc2)CCN(S(=O)(=O)c2ccc3occc3c2)CC1`, 8.49%.
Consider `CCN(Cc1ccccc1)C(=O)C1CCN(S(=O)(=O)c2ccc(Br)cc2)CC1`, for which the % ACh max response was 62.1% [at 30 µM] (active).
The figure for `O=C(NCc1ccccc1)C1(Cc2ccccc2)CCN(S(=O)(=O)c2ccc3occc3c2)CC1` is 20.1%; for `CCN(Cc1ccccc1C(F)(F)F)C(=O)C1CCN(S(=O)(=O)c2ccc3[nH]ncc3c2)CC1` it is 90.2% (active).
`CCN(Cc1ccccc1)C(=O)C1CCN(S(=O)(=O)c2ccccc2F)CC1`: the % ACh max response is 38.4% [at 30 µM].
As to `CCN(Cc1ccccc1)C(=O)C1CCN(S(=O)(=O)c2ccc(OC)c(OC)c2)CC1`, the % ACh max response is 56% [at 30 µM].
The figure for `CCN(Cc1ccccc1)C(=O)C1CCN(S(=O)(=O)c2cccc(OC)c2)CC1` is 72.2% [at 30 µM] (active); for `CCN(Cc1ccccc1)C(=O)C1CCN(S(=O)(=O)c2cccc(F)c2)CC1` it is 63.2% [at 30 µM] (active); for `CCN(Cc1ccccc1)C(=O)C1CCN(S(=O)(=O)c2ccc(N3CCOCC3)nc2)CC1` it is 70% [at 30 µM] (active).
In the case of `CCN(Cc1ccccc1C(F)(F)F)C(=O)C1(F)CCN(S(=O)(=O)c2ccc3occc3c2)CC1`, the % ACh max response is 54%.
As for `CCN(Cc1ccccc1)C(=O)C1CCN(S(=O)(=O)c2ccccc2OC(F)(F)F)CC1`, the figure is 17.5% [at 30 µM]; as for `CCN(Cc1ccccc1)C(=O)C1CCN(S(=O)(=O)c2ccc3cnn(C)c3c2)CC1`, 62.3% (active).
